According to PubChem BioAssay (NCI):
About 79,000 compounds went through this panel and 15% of them were active in at least one assay; those are over-represented in the sample as a whole. Cut-off read from the data, not from the text of the source: active = growth inhibition above about 70%; inactive = the rest.

What was measured:
[1] = NCI Yeast Anticancer Drug Screen. Data for the rad52 strain (AID 147);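 note: 0% = growth of vehicle-treated control cultures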; conditions: S. cerevisiae rad52 mutant growth inhibition, active compounds read high
Procedure, shortened: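 Yeast strain carrying a DNA damage repair alteration was exposed to test compounds. Growth inhibition was measured relative to vehicle-treated controls.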

[2] = NCI Yeast Anticancer Drug Screen. Data for the wt1 strain (AID 149);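 note: 0% = growth of vehicle-treated wt1 cultures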; conditions: S. cerevisiae wt1 strain (SPY 50644) growth inhibition, active compounds read high
Procedure, shortened: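 Growth inhibition read against vehicle controls after compound exposure of the wt1 yeast strain.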

[3] = NCI Yeast Anticancer Drug Screen. Data for the rad50EPP+ strain (AID 151);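 note: 0% = growth of vehicle-treated control cultures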; conditions: S. cerevisiae rad50 mutant strain, active compounds read high
Procedure, shortened: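 Yeast strain carrying rad50 alteration (rad50EPP+) exposed to compounds; growth inhibition measured relative to vehicle-treated controls.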

[4] = NCI Yeast Anticancer Drug Screen. Data for the mgt1 strain (AID 153); conditions: S. cerevisiae mgt1 mutant growth inhibition, active compounds read high
Procedure, shortened: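 Yeast mgt1 strain (DNA repair/cell-cycle alteration panel) exposed to compounds; growth inhibition measured relative to vehicle-treated controls.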

[5] = NCI Yeast Anticancer Drug Screen. Data for the rad50 strain (AID 155);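 note: 0% = growth of vehicle-only cultures of the same strain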; conditions: S. cerevisiae rad50 strain growth inhibition, active compounds read high
Procedure, shortened: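 Readout: growth inhibition relative to vehicle-treated cultures. Compound exposure was carried out in a genetically defined yeast strain deficient in DNA damage repair.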

[6] = NCI Yeast Anticancer Drug Screen. Data for the mec2-1 strain (AID 157); conditions: S. cerevisiae mec2-1 strain, active compounds read high
Procedure, shortened: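 mec2-1 yeast strain, carrying an alteration in DNA damage repair or cell cycle control, was exposed to compounds; growth inhibition was measured relative to vehicle-treated controls.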

[7] = NCI Yeast Anticancer Drug Screen. Data for the rad14 strain (AID 159);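 note: 0% = growth of vehicle-treated control cultures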; conditions: S. cerevisiae rad14 strain growth inhibition, active compounds read high
Procedure, shortened: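 Growth inhibition vs vehicle controls; genetically altered yeast strain (DNA damage repair defect) treated with test compounds.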

[8] = NCI Yeast Anticancer Drug Screen. Data for the sgs1 mgt1 strain (AID 161);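 note: 0% = growth of cultures given vehicle only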; conditions: S. cerevisiae sgs1 mgt1 strain, active compounds read high
Procedure, shortened: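 Yeast cells carrying a defined DNA-repair defect were exposed to test compounds. Growth inhibition was measured relative to vehicle-treated controls.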

[9] = NCI Yeast Anticancer Drug Screen. Data for the CLN2oe strain (AID 163);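 note: 0% = growth of vehicle-only control cultures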; conditions: S. cerevisiae CLN2oe strain, active compounds read high
Procedure, shortened: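 Yeast cells carrying a defined cell-cycle control alteration were exposed to test compounds. Growth inhibition was scored against vehicle-treated control cultures.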

[10] = NCI Yeast Anticancer Drug Screen. Data for the cln2 rad14 strain (AID 165);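 note: 0% = growth equal to vehicle treated cultures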; conditions: S. cerevisiae cln2 rad14 strain, active compounds read high
Procedure, shortened: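 Yeast carrying cln2 and rad14 alterations (cell cycle control and DNA damage repair) were exposed to compounds. Growth inhibition was measured against vehicle-treated controls.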

[11] = NCI Yeast Anticancer Drug Screen. Data for the bub3 strain (AID 167); conditions: S. cerevisiae bub3 mutant strain, active compounds read high
Procedure, shortened: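 Readout: yeast growth inhibition, expressed relative to vehicle-only wells. The test organism is a mutant strain from a panel with lesions in DNA repair or checkpoint genes.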

[12] = at 5.0 µM (retest, dose inferred, filed as 0.5)
[13] = at 50.0 µM (retest, dose inferred, filed as 5.0)

Measured: growth inhibition

CC1=CN2C(c3ccccc3)=NON(c3ccc(C)cn3)C2C=C1 (stereo not given)
inactive: [1]; at 1.2 µM 2% | [1]; at 3.7 µM 4% | [1]; at 11.0 µM -3% | [1]; at 33.0 µM 1% | [1]; at 100.0 µM -7% | [2]; at 1.2 µM -3% | [2]; at 3.7 µM -3% | [2]; at 11.0 µM -3% | [2]; at 33.0 µM -3% | [2]; at 100.0 µM -5% | [3]; at 1.2 µM 6% | [3]; at 3.7 µM 1% | [3]; at 11.0 µM 0% | [3]; at 33.0 µM -2% | [3]; at 100.0 µM -11% | [4]; at 1.2 µM -2% | [4]; at 3.7 µM 0% | [4]; at 11.0 µM -2% | [4]; at 33.0 µM -1% | [4]; at 100.0 µM -3% | [5]; at 1.2 µM 6% | [5]; at 3.7 µM 2% | [5]; [12] -5% | [5]; at 11.0 µM -6% | [5]; at 33.0 µM 1% | [5]; [13] 12% | [5]; at 50.0 µM -4.35% | [5]; at 100.0 µM -11% | [6]; at 1.2 µM -3% | [6]; at 3.7 µM -2% | [6]; [12] -24% | [6]; at 11.0 µM -3% | [6]; at 33.0 µM -2% | [6]; [13] -21% | [6]; at 50.0 µM 19.8% | [6]; at 100.0 µM -4% | [7]; at 1.2 µM 4% | [7]; at 3.7 µM 0% | [7]; at 11.0 µM -4% | [7]; at 33.0 µM -2% | [7]; at 100.0 µM -9% | [8]; [12] -15% | [8]; [13] 20% | [8]; at 50.0 µM 18% | [9]; at 1.2 µM 2% | [9]; at 3.7 µM -2% | [9]; at 11.0 µM -4% | [9]; at 33.0 µM -2% | [9]; at 100.0 µM -7% | [10]; [12] -23% | [10]; [13] -17% | [10]; at 50.0 µM -12.7% | [11]; at 1.2 µM -2% | [11]; at 3.7 µM -2% | [11]; [12] -25% | [11]; at 11.0 µM -6% | [11]; at 33.0 µM -4% | [11]; [13] 10% | [11]; at 50.0 µM 46% | [11]; at 100.0 µM -4%
